# PubChem BioAssay AID2360 (The Scripps Research Institute Molecular Screening Center, 2010)
# The campaign covered roughly 1,900 compounds. About 85 (4%) were called active.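 How the source made its calls: active means mean PP5 inhibition over triplicate wells above about 9.5% taken from the earlier PP1 screen (limit read from the data); inactive means the rest.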 A selection follows.
# Target: Serine/threonine-protein phosphatase 5 (Homo sapiens) (UniProt P53041)
# Assay: human PP5 catalytic subunit inhibitors – biochemical, fluorescence, triplicate, counter-screen for PP1 inhibitor project, confirmation (AID 2360)
# Details: purified PP5c, OMFP fluorescence; at 6.7 µM; active compounds read high
# Sequence of Serine/threonine-protein phosphatase 5 (Homo sapiens) (P53041 whole entry, looked up): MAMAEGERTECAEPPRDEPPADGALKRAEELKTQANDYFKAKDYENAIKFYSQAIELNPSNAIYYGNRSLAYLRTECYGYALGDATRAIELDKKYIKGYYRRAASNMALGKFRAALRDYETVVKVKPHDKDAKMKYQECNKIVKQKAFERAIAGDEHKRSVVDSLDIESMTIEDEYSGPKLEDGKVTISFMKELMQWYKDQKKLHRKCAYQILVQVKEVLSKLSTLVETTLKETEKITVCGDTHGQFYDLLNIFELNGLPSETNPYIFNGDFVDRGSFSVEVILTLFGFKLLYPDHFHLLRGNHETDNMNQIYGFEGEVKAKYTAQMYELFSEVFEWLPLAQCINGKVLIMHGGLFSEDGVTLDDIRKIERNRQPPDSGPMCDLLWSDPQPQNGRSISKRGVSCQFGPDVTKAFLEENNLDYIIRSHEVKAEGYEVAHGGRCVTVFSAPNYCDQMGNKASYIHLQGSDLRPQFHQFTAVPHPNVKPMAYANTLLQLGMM
row,SMILES,inhibition
1,N=c1n(Cc2ccc(Cl)cc2)c2ccccc2n1CC(O)c1ccco1 (stereo not drawn),-3.3% (inactive)
2,COc1ccc(-c2nn(-c3ccccc3)cc2/C=C\C(=O)Nc2ccc(C(=O)O)cc2)cc1,5.85% (inactive)
3,COc1ccc(-c2nn(-c3ccccc3)cc2/C=C2/SC(=S)N(CCCC(=O)O)C2=O)c(C)c1,-0.32% (inactive)
4,CC1CCCCN1S(=O)(=O)c1ccc(C(=O)Nc2nnc(-c3cccs3)o2)cc1 (stereo not drawn),1.29% (inactive)
5,Nc1ccc2nc3c(=O)[nH]c(=S)[nH]c3nc2c1,15% (active)
6,CCNS(=O)(=O)c1ccc(NC(=O)Nc2cccc(C(F)(F)F)c2)cc1,7.24% (inactive)
7,C#CCOCCOCCOCCNc1nc(N2CCN(C(=O)CCCCCCCCCCNC(=O)Cn3cc(CCCCCN)nn3)CC2)nc(N2CCN(C(=O)CCCCCCCCCCNC(=O)[C@H](CO)n3cc(CCCSC)nn3)CC2)n1,0.18% (inactive)
8,CCC(=C/c1sc2ccc3ccccc3c2[n+]1C)/C=C1\Sc2ccc3ccccc3c2N1C,0.84% (inactive)
9,Cc1ccc(OCC(=O)Nc2ccc(-c3nnc(-c4ccco4)o3)cc2)cc1,-4.22% (inactive)
10,Cc1nc2c(C(=O)NCc3ccc4c(c3)OCO4)c[nH]n2c(=O)c1Cc1ccccc1F,0.13% (inactive)
11,Cc1ccc(N2C(=O)C3N=NN(CC(=O)N4N=C(c5cccc6ccccc56)CC4c4ccccc4)C3C2=O)cc1 (stereo not drawn),-0.1% (inactive)
12,Clc1ccc(-n2nnnc2-c2cnc(-c3ccccn3)nc2-c2cccs2)cc1,-0.17% (inactive)
13,C=CCn1c(=S)[nH]c2scc(-c3ccco3)c2c1=O,1.52% (inactive)
14,N#Cc1c(-c2ccccc2)nc(SCc2cccc(C(F)(F)F)c2)[nH]c1=O,-1.06% (inactive)
15,Cc1ccc(CSCC2Nc3ccc(C(=O)N4CCN(c5ccc(F)cc5)CC4)cc3NC2=O)cc1 (stereo not drawn),-0.12% (inactive)
16,CCn1c(SCC(=O)Nc2cc(C)ccc2C)nnc1-c1cnccn1,-3.87% (inactive)
17,C=C1c2c(Cl)ccc(O)c2C(O)=C2C(=O)[C@]3(O)C(O)=C(C(N)=O)C(=O)[C@@H](N(C)C)[C@@H]3[C@@H](O)C12 (stereo partly drawn),2.9% (inactive)
18,Cc1ccc(NC(=O)COc2ccc(/C=C3/NC(=O)NC3=O)cc2)cc1,-6.15% (inactive)
19,COCCN(CCOC)S(=O)(=O)c1ccc(C(=O)Nc2nc3c(s2)CCc2ccccc2-3)cc1,-4.16% (inactive)
20,Cc1ccc(-c2nn(-c3ccccc3)cc2/C=C2\SC(=S)N(CCCCCC(=O)O)C2=O)o1,1.44% (inactive)
21,O=[N+]([O-])c1ccccc1/C=N/n1c(COc2ccccc2)n[nH]c1=S,-5.54% (inactive)
22,O=C(Nc1cccc(-c2nc3ccccc3[nH]2)c1)c1ccc(C(=O)Nc2cccc(-c3nc4ccccc4[nH]3)c2)cc1,-2.5% (inactive)
23,CN1CCN(CCCNC(=O)c2ccc(/C=C3\Oc4ccccc4N(Cc4ccc(Cl)cc4)C3=O)cc2)CC1,0.17% (inactive)
